Shown are actives, neighbours in structure and some others; about 0.5% of the full set was active somewhere.
Tat export inh: E. coli Tat export inhibitors, primary screen, MC4100, TorA-mCherry reporter, fluorescence, single point; hit rate 0.036% among 340,000; inhibition, % at 10 µM; AID 488895, 2010;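 active means mean replicate inhibition at least 50% and at least half of replicates individually reaching 50%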;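 further: exported cargo escapes ClpAP degradation while cytoplasmic cargo is degraded and loses fluorescence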
phage Ecoli inh: growth loss of phage-infected E. coli, primary screen, RecBCD inhibitor project, absorbance, with phage, HTS; inhibition, % at 11.9 µM; hit rate 0.26% among 360,000; AID 651602, 2012; in the data active means inhibition above about 11%
E coli growth-1: E. coli growth inhibition, primary screen, OD600; Escherichia coli growth, 23 h; active compounds read low; OD600 absorbance (concentration not given with the values); hit rate 0.21% among 330,000; AID 1053175, 2014;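 active means OD600 absorbance below the run mean of sample wells minus 3.6 SD, in any replicate, cut at about 0.56 in these data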
AddAB inh: growth inhibition of E. coli expressing H. pylori AddAB, primary screen, AddAB inhibitor project, absorbance; inhibition, % at 11.9 µM; hit rate 0.29% among 330,000; AID 435030, 2010; in the data active means inhibition above about 12%
E coli growth-2: E. coli V3065 growth inhibition, primary screen, counter-screen for AddAB inhibitor project, absorbance, OD600; AID 449728, 2010; inhibition, % at 11.9 µM; hit rate 0.27% among 330,000; 18 h;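 active means inhibition above the campaign's mean inhibition across all tested compounds plus 3 SD, cut at about 9.9% in these data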;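 further: uninfected addAB+ strain grown without phage in ampicillin broth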
A number is an active result.

Results for Oc1c(Cl)cc(Cl)cc1CNc1nc2ccccc2[nH]1 ?
Tat export inh: inactive; phage Ecoli inh: inactive; E coli growth-1: 0.42; AddAB inh: inactive; E coli growth-2: inactive

Results for CN(C)CCCNc1cc(C(C)(C)C)nc2c(-c3ccc(Cl)cc3)cnn12 ?
Tat export inh: inactive; phage Ecoli inh: inactive; E coli growth-1: 0.27; AddAB inh: inactive; E coli growth-2: inactive

How did COC1C=CO[C@@]2(C)Oc3c(C)c(O)c4c(O)c(c5c(nc6cc(C)ccn65)c4c3C2=O)NC(=O)C(C)=CC=CC(C)C(O)C(C)C(O)C(C)C(OC(C)=O)C1C (some centres not stated) do in these assays?
E coli growth-1: 0.062

Results for N#CC(N=Nc1ccccc1O)=NNc1ccccc1O ?
E coli growth-1: inactive

How did CCn1cc(C(=O)O)c(=O)c2cc(F)c(NN=Cc3ccccc3)cc21 do in these assays?
E coli growth-1: inactive

Results for COc1ccc2c(c1)OCC1C2N2C(=O)CN(Cc3ccco3)C(=O)[C@@]2(C)C1c1ccccc1 (some centres not stated) ?
E coli growth-1: inactive

Results for OC(CNCC(c1ccc(Cl)cc1Cl)c1c[nH]c2ccccc12)c1ccccc1 (configuration not stated) ?
Tat export inh: inactive; phage Ecoli inh: inactive; E coli growth-1: 0.45; AddAB inh: inactive; E coli growth-2: inactive

What do the screens show for `C#Cc1ccc(C2C=C(C(=O)NC3CC3)OC(OCc3ccc(CO)cc3)C2)cc1` (configuration not stated)?
E coli growth-1: inactive

Results for CC1(C)Cc2c(sc(N=CN3CCCCC3)c2C#N)C(C)(C)N1 ?
E coli growth-1: inactive

What do the screens show for `NC(=O)c1cc(C(=O)c2ccc(Cl)cc2Cl)c[nH]1`?
Tat export inh: inactive; phage Ecoli inh: inactive; E coli growth-1: 0.5; AddAB inh: inactive; E coli growth-2: inactive

How did O=C(Nc1ccc([N+](=O)[O-])cc1Cl)c1cc(Cl)ccc1O do in these assays?
Tat export inh: inactive; phage Ecoli inh: inactive; E coli growth-1: 0.448; AddAB inh: inactive; E coli growth-2: inactive

What do the screens show for `Cc1ccc(NC(=O)C2CCCN(c3ncccn3)C2)cc1F` (configuration not stated)?
Tat export inh: inactive; phage Ecoli inh: inactive; E coli growth-1: inactive; AddAB inh: inactive; E coli growth-2: 9.8

What do the screens show for `O=C(NNC(=O)c1ccco1)c1ccccc1`?
Tat export inh: inactive; phage Ecoli inh: inactive; E coli growth-1: inactive; AddAB inh: inactive; E coli growth-2: inactive

How did CN1CCN(C(c2ccc(F)cc2)c2ccc3cccnc3c2O)CC1 (configuration not stated) do in these assays?
Tat export inh: inactive; E coli growth-1: inactive

Results for COc1ccc(OCC(O)CNC(=O)c2ccc(Br)cc2)cc1 (configuration not stated) ?
Tat export inh: inactive; phage Ecoli inh: inactive; E coli growth-1: inactive; AddAB inh: inactive; E coli growth-2: inactive

Results for COc1ccc(NC(=O)N(C)CC2Oc3ccc(NS(=O)(=O)c4ccc(F)cc4)cc3C(=O)N(C(C)CO)CC2C)cc1 (configuration not stated) ?
E coli growth-1: inactive

What do the screens show for `CC(=O)Nc1ccc(S(=O)(=O)N2CCN(c3cc(C(F)(F)F)ccn3)CC2)cc1`?
Tat export inh: inactive; phage Ecoli inh: inactive; E coli growth-1: 0.11; AddAB inh: inactive; E coli growth-2: inactive

How did CCCOc1ccc(/C=N/NC(=S)Nc2ccccc2[N+](=O)[O-])c(O)c1 do in these assays?
phage Ecoli inh: inactive; AddAB inh: inactive; E coli growth-2: 11

Results for O=[N+]([O-])c1cccc(-n2cccc2C=NNc2nc(N3CCCCC3)nc(N3CCCCC3)n2)c1 ?
E coli growth-1: inactive

Results for O=c1[nH]sc2ccccc12 ?
Tat export inh: inactive; phage Ecoli inh: inactive; E coli growth-1: 0.066

What do the screens show for `O=C1c2ccccc2NC(c2cccc(F)c2)N1Cc1ccccc1` (configuration not stated)?
Tat export inh: inactive; phage Ecoli inh: inactive; E coli growth-1: inactive; AddAB inh: inactive; E coli growth-2: inactive

What do the screens show for `CCCCCCCCCCCCCCCC[n+]1ccc(C=NO)cc1`?
E coli growth-1: 0.399

What do the screens show for `Cc1cc(Nc2ccc(Cl)cc2)nc(NCc2ccccc2)n1`?
Tat export inh: inactive; phage Ecoli inh: inactive; E coli growth-1: 0.408; AddAB inh: inactive; E coli growth-2: inactive

Results for CC(C)C(CCNC1CCN(C)CC1)c1ccc(Cl)cc1 (configuration not stated) ?
Tat export inh: inactive; phage Ecoli inh: inactive; E coli growth-1: inactive; AddAB inh: inactive; E coli growth-2: inactive

How did CCOC(=O)N1CCC(N2C(=O)c3ccccc3C2Nc2cc(C(=O)OC)cc(C(=O)OC)c2)CC1 (configuration not stated) do in these assays?
Tat export inh: inactive; phage Ecoli inh: 100; E coli growth-1: inactive; AddAB inh: inactive; E coli growth-2: inactive

How did Oc1ccc2c(c1)oc1cc(O)ccc12 do in these assays?
Tat export inh: inactive; phage Ecoli inh: inactive; E coli growth-1: inactive; AddAB inh: inactive; E coli growth-2: inactive

How did CCCOc1ccc(C(=O)NNC(=S)NC(=O)CC)cc1 do in these assays?
Tat export inh: inactive; phage Ecoli inh: inactive; E coli growth-1: 0.404; AddAB inh: inactive; E coli growth-2: inactive

What do the screens show for `O=[N+]([O-])c1cc(C=NO)ccc1Oc1cccc(Cl)c1`?
E coli growth-1: inactive

How did S=C(N=c1sccn1Cc1ccccc1)NC1CC1 do in these assays?
E coli growth-1: inactive

What do the screens show for `CC(C)CN1CCC(=O)N(C(CO)c2ccccc2)CC1` (configuration not stated)?
E coli growth-1: inactive

How did O=C1C=C(Nc2ccccc2O)c2ccccc2C1=O do in these assays?
Tat export inh: inactive; phage Ecoli inh: inactive; E coli growth-1: 0.48; AddAB inh: inactive; E coli growth-2: inactive

How did O=[N+]([O-])c1ccccc1Nc1c2ccccc2nc2ccccc12 do in these assays?
Tat export inh: inactive; phage Ecoli inh: inactive; E coli growth-1: inactive; AddAB inh: inactive; E coli growth-2: inactive

What do the screens show for `CCCC(CN1CCCC1CN1C(N)=NCC1Cc1ccccc1)N1CC(Cc2ccccc2)N(CCCC2CCCC2)C1=N` (configuration not stated)?
E coli growth-1: 0.34

How did OC(c1cc(C(F)(F)F)nc2c(C(F)(F)F)cccc12)C1CCCCN1 (configuration not stated) do in these assays?
Tat export inh: inactive; phage Ecoli inh: inactive; E coli growth-1: 0.424; AddAB inh: inactive; E coli growth-2: inactive

Results for CON=C(CS(=O)Cc1ccccc1Cl)c1ccc(Cl)cc1Cl (configuration not stated) ?
E coli growth-1: inactive

How did COc1ccc2nc(C)cc(NN=Cc3ccccc3)c2c1 do in these assays?
E coli growth-1: 0.44

Results for FC(F)(F)c1cc(CCN2CCNCC2CC2CCCCC2)cc(C(F)(F)F)c1 (configuration not stated) ?
E coli growth-1: 0.462

What do the screens show for `COc1ccc(C2CC(=O)C=C(c3ccc(C(F)(F)F)c(C(F)(F)F)c3)C2)cc1OC` (configuration not stated)?
E coli growth-1: inactive

How did CN(C)C(=O)C[n+]1ccc(/C=N/O)cc1 do in these assays?
Tat export inh: inactive; phage Ecoli inh: inactive; AddAB inh: inactive; E coli growth-2: inactive

How did Cc1nn(-c2ccccc2)c(C)c1C=NNC(=O)c1cc(C(C)(C)C)[nH]n1 do in these assays?
E coli growth-1: inactive

Source: PubChem
